Shown are actives, neighbours in structure and some others; about 11% of the full set was active somewhere.
HEK cytotox – Cytotoxic Profiling in HEK 293 Cell Line of Diverse Libraries Using Quantitative High-Throughput Screening | HEK 293 viability, ATP luminescence (CellTiter-Glo), 48-72 h | Potency, µM (highest dose often 115 µM), inactives show at the highest dose activity change, negative = cytotoxicity, usual class: inhibitors | actives 6.6% (n = 94,000); also: % is scaled to controls: 0 for no effect and ±100 for the full control effect; nearly all actives have a fitted effect of over 60% in size
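HEK 293 seeded at 250 cells/well receive compound via pintool. After 48 or 72 hr at 37 degree Celsius, 5% CO2 and 95% humidity, CellTiter-Glo is dispensed and luminescence read following 10 min at room temperature.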
3T3 cytotox – Cytotoxic Profiling in NIH 3T3 Cell Line of Diverse Libraries Using Quantitative High-Throughput Screening | NIH 3T3 viability, CellTiter-Glo ATP luminescence, 48-72 h | Potency, µM (highest dose often 96.7 µM), for inactives: at the highest dose activity change, negative = cytotoxicity, most hits filed as inhibitors | actives 4.3% (n = 94,000) | AID 1345082, 2018; also: % is scaled to controls: 0 for no effect and ±100 for the full control effect; nearly all actives have a fitted effect of over 55% in size
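Luminescent ATP readout (CellTiter-Glo, 10 min RT) after 48 or 72 hr compound exposure of NIH 3T3 cells seeded at 400 cells/well in 1536-well format; quantitative HTS.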
NPR1 antag – Natriuretic polypeptide receptor (hNpr1) antagonism - Primary qHTS; HEK293 hNpr1 GloSensor cGMP, ANP-stimulated luminescence; Potency, µM (highest dose often 46.3 µM), without a hit: at the top dose activity change, negative = inhibition, hits mostly inhibitors; actives 1.6% (n = 76,000); AID 1347048, 2019; calls by dose curve; also: % is scaled to controls: 0 for no effect and ±100 for the full control effect; nearly all actives have a fitted effect of over 60% in size
Target sequence (P16066 whole entry, looked up): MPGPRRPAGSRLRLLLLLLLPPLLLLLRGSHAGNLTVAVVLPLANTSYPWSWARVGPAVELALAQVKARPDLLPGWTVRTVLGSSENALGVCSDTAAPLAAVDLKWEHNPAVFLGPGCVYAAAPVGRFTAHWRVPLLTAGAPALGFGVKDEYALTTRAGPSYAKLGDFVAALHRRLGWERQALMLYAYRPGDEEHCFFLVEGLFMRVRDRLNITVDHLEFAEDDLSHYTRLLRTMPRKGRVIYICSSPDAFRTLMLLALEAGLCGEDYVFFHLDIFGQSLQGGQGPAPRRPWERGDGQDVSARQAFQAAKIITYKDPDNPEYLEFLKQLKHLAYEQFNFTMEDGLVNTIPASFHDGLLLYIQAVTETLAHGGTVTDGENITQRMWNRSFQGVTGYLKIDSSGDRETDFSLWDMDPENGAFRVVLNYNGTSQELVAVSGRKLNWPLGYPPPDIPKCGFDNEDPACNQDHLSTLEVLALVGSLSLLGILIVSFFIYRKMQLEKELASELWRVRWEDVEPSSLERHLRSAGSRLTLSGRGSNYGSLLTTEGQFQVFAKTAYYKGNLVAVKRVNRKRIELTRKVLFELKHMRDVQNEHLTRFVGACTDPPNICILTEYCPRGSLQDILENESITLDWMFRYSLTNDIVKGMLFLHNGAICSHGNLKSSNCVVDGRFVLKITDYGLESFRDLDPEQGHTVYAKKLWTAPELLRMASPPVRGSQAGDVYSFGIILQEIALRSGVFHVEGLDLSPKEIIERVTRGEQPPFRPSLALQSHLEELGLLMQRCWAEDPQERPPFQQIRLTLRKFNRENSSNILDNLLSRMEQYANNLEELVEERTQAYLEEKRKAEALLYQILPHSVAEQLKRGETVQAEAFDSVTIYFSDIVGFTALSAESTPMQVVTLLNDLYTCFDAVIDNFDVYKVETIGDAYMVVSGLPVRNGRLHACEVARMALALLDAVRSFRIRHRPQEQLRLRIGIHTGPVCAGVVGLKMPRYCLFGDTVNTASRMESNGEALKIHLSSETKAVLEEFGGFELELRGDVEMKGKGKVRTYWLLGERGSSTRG
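HEK293 cells stably expressing human Npr1 and cGMP GloSensor pGS-40F, loaded 2 h with 2% GloSensor reagent, given compound 30 min at room temperature. Luminescence read before and 20 min after 0.1 nM hNppA.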
FLuc inh-1 – Firefly luciferase inhibition profiling of diverse chemical library using quantitative high-throughput screening; actives 2.5% (n = 76,000); AID 1347043, 2019; Luciferin 4-monooxygenase (Photinus pyralis), P08659; Potency, µM (highest dose often 115 µM), most hits filed as inhibitors; purified P. pyralis luciferase, luminescence, biochemical; also: % is scaled to controls: 0 for no effect and ±100 for the full control effect; nearly all actives have a fitted effect of over 65% in size
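FLuc 10nM, D-luciferin 10uM, ATP 10uM, Mg acetate 10mM, Tris acetate pH 7.5, Tween/BSA; cpd qHTS; enzyme added last; CCD luminescence.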
FLuc SDR no ATP – Firefly luciferase (FLuc-C-HiBiT) SDR gain of signal screen - without ATP; shares compounds with FLuc inh-1; Purified FLuc-C-HiBiT, Nano-Glo HiBiT luminescence, no ATP; Potency, µM (titrated, usually from 32.7 µM), for the others: at the top dose activation (signal gain), usual class: activators; actives 7.8% (n = 1,300); AID 1963318, 2024; also: nearly all actives have a fitted effect of over 55% in size
FLuc SDR ATP – Firefly luciferase (FLuc-C-HiBiT) SDR gain of signal screen - plus ATP; shares compounds with FLuc inh-1; purified FLuc-C-HiBiT + ATP, HiBiT complementation luminescence; Potency, µM (highest dose often 32.7 µM), inactives show at the highest dose activation (gain of signal), usual class: activators; actives 8.7% (n = 1,300);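 also: signal reports ligand binding via conformational change of the enzyme rather than luciferase catalysis; % of control where 0% means no effect; nearly all actives have a fitted effect of over 55% in size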
FLuc inh-2 – Firefly luciferase (FLuc-C-HiBiT) enzymatic inhibition screen - Functional assay; shares compounds with FLuc inh-1; purified FLuc-C-HiBiT enzyme, luciferin luminescence; Potency, µM (titrated, usually from 32.7 µM), inactives show top-dose activity change, negative = inhibition, usual class: inhibitors; actives 42% (n = 1,300); AID 1963320, 2024; also: % is scaled to controls: 0 for no effect and ±100 for the full control effect; nearly all actives have a fitted effect of over 70% in size
* = called active by the depositor; i = inactive; ? = inconclusive; · = not tested or not shown; [ ] = remark or other dose. Unless noted, calls follow the shape of the dose curve; as a rule, active = well fitted curve in the direction sought with a large enough effect; inconclusive = small, poorly fitted or top-dose-only effect, or another doubt; inactive = no such curve, though single readings can be large; an effect the other way counts as inactive or inconclusive. Potency is read from the fitted curve at half-maximal effect.

SMILES	HEK cytotox	3T3 cytotox	NPR1 antag	FLuc inh-1	FLuc SDR no ATP	FLuc SDR ATP	FLuc inh-2
COc1ccc(-n2nc(C)c([C@@H]3C=C[C@@H](NC(=O)NCc4ccccc4)C3)c2C)cc1	?	?	8.9µM*	1.1µM*	?	19%[49.3 µM]	6.4µM*
COC(=O)CCNC(=O)C1c2ccccc2C(=O)N(Cc2ccccc2)C12CCCC2 (centres undefined)	-9%	5%	1%	i	·	·	·
O=C(NCc1ccccn1)c1ccc2nnc(CC3CC3)n2c1	i	-1%[138 µM]	·	·	·	·	·
COC(=O)c1ccc2nc(CO[C@H]3CN(Cc4ccc(S(C)(=O)=O)cc4)C[C@H]3F)[nH]c2c1	-29%	-22%	1%	i	·	·	·
Cc1csc(NC(=O)c2nc3c(o2)CCN(Cc2ccccc2F)CC3)n1	?	?	-21%[70.6 µM]	4.5µM*	?	18%[49.3 µM]	?
O=C(c1cccc(F)c1)N1CC(Oc2ccc(-c3nc(-c4ccccc4)no3)cc2)C1	?	-5%	-1%	i	·	·	·
CCOC1CCCN(c2ncnc3c2cnn3-c2ccccc2)C1 (centres undefined)	·	·	·	·	21%	?	?
O=C(Nc1cccnc1)c1nc2c(o1)CCN(Cc1ccc(O)cc1)CC2	·	·	·	·	23%[49.3 µM]	16%[49.3 µM]	?
CCn1nccc1C(=O)N1CCC(C(=O)N2CCCCCCNC(=O)CC2)CC1	i	-1%	-2%	i	·	·	·
O=C(Nc1ccc(F)cc1)c1ccc2nc(-c3ccnc(Cl)c3)oc2c1	-9%[172 µM]	?	·	·	·	·	·
CC1(C(=O)N2C[C@@H](Oc3ccccc3)C[C@H]2C(=O)N2CCOCC2)CCCCC1	-9%	-24%	0%	i	·	·	·
COc1ccc(CC2CCOC3(CCN(C(=O)CC(C)C)CC3)C2)cc1 (centres undefined)	?	?	?	i	·	·	·
CCc1cccc(NCc2ccccc2-c2nnc(-c3ccccc3Cl)o2)c1	·	·	·	·	12%	11%	-4%
CC(C)(C)C(=O)NC1CCN(c2ccnc3ccnn23)CC1	1%[172 µM]	0%[138 µM]	·	·	·	·	·
COc1ccccc1OCc1nc2ccccc2n1Cc1ccccc1	·	·	·	·	15%	9%	?
Cn1nc(C(=O)N2CCC(Oc3ccc(-c4noc(C5CC5)n4)cc3)C2)c2ccccc21 (centres undefined)	?	?	?	i	·	·	·
Cc1ccccc1CN1CCCC(CCNS(=O)(=O)C2CC2)C1 (centres undefined)	-11%	-1%	-1%	i	·	·	·
Cn1ccc2c(C(=O)NCCc3cnc[nH]3)nc(-c3ccc(N4CCOCC4)cc3)cc21	?	?	-2%[70.6 µM]	1µM*	?	?	4.5µM*
O=C(C1CCCN(Cc2cccc(-c3ccc(F)cc3F)c2)C1)N1CCOCC1 (centres undefined)	?	-47%	·	·	·	·	·
COC(=O)c1c(-c2cccs2)csc1NC(=O)c1ccc(Br)cc1	·	·	·	·	5%	4%	11µM*
CCOc1ccc2c(n1)CCN(C(=O)c1ccc(C)s1)C2	?	-14%	2%	?	·	·	·
C=Cc1ccc(-c2nc3ccc(OC)cc3s2)cc1	·	·	·	·	12µM*	?	0.44µM*
Cc1ccccc1N1CCN(C(=O)c2cc3n(n2)CC(c2ccc(Cl)cc2)OC3)CC1 (centres undefined)	?	?	?	i	·	·	·
COc1ccc(CN2CCNc3cc(-c4ccnc(C)c4)ncc3C2)cc1O	?	?	0%[70.6 µM]	?	·	·	·
O=C(NC1CCCC1)C1c2ccccc2C(=O)N(C2CCCC2)C12CCCCC2 (centres undefined)	-10%	-6%	6%	i	·	·	·
SMILES	HEK cytotox	3T3 cytotox	NPR1 antag	FLuc inh-1	FLuc SDR no ATP	FLuc SDR ATP	FLuc inh-2
CS(=O)(=O)N1CCCN(CC2CCCCC2)CCNC(=O)CC1c1ccccc1 (centres undefined)	-17%	-11%	-4%	i	·	·	·
CCOC(=O)c1cc(-c2ccccc2)nn1Cc1ccccc1	·	·	·	·	15%	12%	-6%
C[C@@H]1C(=O)O[C@H]2[C@H]1CC[C@@]1(C)Cc3sc(Nc4cccnc4)nc3[C@@H](C)[C@H]21	-5%[172 µM]	-22%[174 µM]	16µM*	0.79µM*	1µM*	?	0.45µM*
CC(=O)N(C)CCc1noc(C2CN(C(=O)COc3ccccc3)C2)n1	3%	3%	0%	i	·	·	·
CCN1c2cc(C(=O)Nc3ccc4c(c3)OCCO4)ccc2C(=O)N2CCCCC21 (centres undefined)	?	25µM*	-12%	11µM*	24%	?	9.9µM*
CCSc1ccccc1C(=O)Nc1ccc(-c2nc3ccccc3s2)c(O)c1	·	·	·	·	14%	10%	-3%
COc1ccc(NC(=O)Nc2nnc(C)s2)cc1	·	·	·	·	24%	13%	?
CCOCCCNC(=O)c1cccc(-c2ccc(OC)nn2)c1	-19%[172 µM]	?	·	·	·	·	·
CCCc1ccc(-c2nc(C3CCOC3)no2)cc1 (centres undefined)	?	-21%	?	1.1µM*	15%	?	7µM*
COCCNc1cc(-c2ccc3ccccc3n2)c2cc[nH]c2n1	?	?	-19%	10µM*	13%	17%	?
CC(=O)N1CCC(Oc2ccccc2-c2nc(-c3ccccc3)no2)C1 (centres undefined)	?	?	12%	i	·	·	·
Cc1ccc(C(=O)NC2CC2)cc1-c1ccc2[nH]ncc2c1	·	·	·	·	17%	12%	-16%
CC(C)(Oc1nn(CC2CC2)c2ccc(CN3CCCC3)cc12)C(=O)NC1CCOCC1	·	·	·	·	12%[49.3 µM]	10%[49.3 µM]	-3%[49.3 µM]
Cc1nc(-c2ccccc2)n(CC(=O)Nc2ccccc2)c(=O)c1CCO	?	?	1%	i	·	·	·
O=C(Nc1cc(Cl)cc(Cl)c1)c1ccn2nccc2c1	-37%[172 µM]	?	-24%[70.6 µM]	14µM*	24%[49.3 µM]	17%[49.3 µM]	?
CS(=O)(=O)N1CCCC(C(=O)N2CCC(c3ccccc3)CC2)C1 (centres undefined)	2%	-15%	·	·	·	·	·
Cc1cccc(OCCc2noc(C3CN(C(=O)Nc4ccc5c(c4)OCCO5)C3)n2)c1	?	?	?	3.5µM*	?	20%	7µM*
